# AmpC detergent: AmpC beta-lactamase inhibition with detergent present; AmpC hydrolysis of nitrocefin, absorbance 480 nm, 0.01% Triton; 0.041% of 370,000 active; P00811; Potency, µM (doses to about 114 µM), inactives show at the highest dose activity change, negative = inhibition, hits mostly inhibitors; AID 485294;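 note: 0% = no-compound wells and -100% = no-enzyme wells; nearly all actives have a fitted effect of over 25% in size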
#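 AmpC (5.3 nM in the dispensed reagent) in 20 mM phosphate pH 7.0 with 0.01% (detergent screen) or 0.0001% Triton X-100 was preincubated with compounds for 15 min at room temperature. Nitrocefin was then added from an 800 uM solution, and hydrolysis was followed at 480 nm.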
# Tb PYK inh: inhibitors of Trypanosoma brucei pyruvate kinase; Q57TT1; TbPYK enzyme, Kinase-Glo Plus ATP luminescence, 45 min; Potency, µM (series often up to 76.8 µM), for inactives: top-dose activity, negative = inhibition, usual class: inhibitors; 0.12% of 410,000 active; AID 624173; note: nearly all actives have a fitted effect of over 50% in size
#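 Screened from lowest to highest concentration, compounds were pinned into TbPYK/substrate mixtures, and ADP (130 uM final) was added. Plates sat at room temperature for 45 min prior to Kinase-Glo Plus detection by luminescence.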
# LmPK inh: inhibitors of Leishmania mexicana pyruvate kinase | Q27686 | purified LmPK, Kinase-Glo ATP luminescence, 1 h | Potency, µM (series often up to 57.5 µM), for the others: at the highest dose activity change, negative = inhibition, hits mostly inhibitors | 0.37% of 290,000 active | AID 1721
#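 Purified LmPK (0.1 nM) with 0.5 mM PEP and 0.1 mM ADP in imidazole buffer pH 7.2 with MgCl2/KCl, 1 h at room temperature. ATP formed was read by luciferase luminescence and normalized to no-enzyme and uninhibited controls.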
# AmpC inh no detg: inhibitors of E. coli AmpC beta-lactamase without detergent; AmpC nitrocefin hydrolysis, absorbance 480 nm, 0.0001% Triton; Potency, µM (titrated, usually from 57.1 µM), for the others: top-dose activity change, negative = inhibition, actives largely listed as inhibitors; 0.52% of 330,000 active; AID 485341;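 note: plate controls were no compound for no effect and no enzyme for full effect; nearly all actives have a fitted effect of over 20% in size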
#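 20 mM phosphate pH 7.0 + 0.01% (detergent screen) or 0.0001% Triton X-100; 5.3 nM AmpC reagent; cpd preinc 15 min RT; nitrocefin (800 uM stock) to start; A480 q20 s × 4 min; Activity was normalised to no-enzyme and no-compound control wells.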
# RE007 growth inh: less growth of the S. pombe RE007 Vpr strain; S. pombe RE007 Vpr strain, BacTiter-Glo ATP luminescence, 24 h; Potency, µM (titrated, usually from 92.2 µM), without a hit: top-dose activity change, negative = less growth, usual class: inhibitors; 0.21% of 360,000 active; AID 651644; active = well fitted falling curve with a large enough effect; inconclusive = small, poorly fitted or top-dose-only effect; inactive = no such curve, though single readings can be large or run the other way; note: nearly all actives have a fitted effect of over 50% in size
#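 Fission yeast strain RE007, carrying one chromosomally integrated HIV-1 vpr copy, was seeded at OD 0.01 in PMG+AL medium with 23 nL pinned compound. After 24 h at 30 °C and 99% humidity, viability was read by BacTiter-Glo luminescence.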
# Giardia FBPA inh-1: blocks Giardia fructose-bisphosphate aldolase activity; Potency, µM (series often up to 59.6 µM), without a hit: at the top dose activity, negative = inhibition, actives largely listed as inhibitors; AID 2451; 0.71% of 290,000 active; purified Giardia FBPA; A8B2U2; note: nearly all actives have a fitted effect of over 55% in size
# Target sequence (A8B2U2 whole entry, looked up): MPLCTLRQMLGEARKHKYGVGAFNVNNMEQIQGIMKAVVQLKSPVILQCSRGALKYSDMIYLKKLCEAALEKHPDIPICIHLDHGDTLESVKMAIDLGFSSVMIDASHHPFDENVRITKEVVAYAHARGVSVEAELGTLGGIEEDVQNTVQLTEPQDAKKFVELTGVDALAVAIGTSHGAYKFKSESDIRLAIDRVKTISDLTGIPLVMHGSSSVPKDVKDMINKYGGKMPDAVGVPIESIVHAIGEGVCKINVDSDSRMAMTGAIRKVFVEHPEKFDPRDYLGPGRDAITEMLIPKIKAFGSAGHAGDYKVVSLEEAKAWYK
#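 40 nM FBPA preincubated 10 min at RT with compound (up to 57.5 uM final), then substrate plus GAPDH/TPI/NAD/arsenate coupling and diaphorase/resazurin added. Fluorescence read after 20 min at RT, 525/598 nm.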
# Giardia growth: blocks growth of Giardia lamblia trophozoites; Giardia lamblia trophozoite growth inhibition; shares compounds with Giardia FBPA inh-1; Potency, µM (series often up to 57.5 µM), for inactives: top-dose activity change, negative = inhibition, most hits filed as inhibitors; 5% of 1,500 active;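 note: trophozoites exposed to compound for 48 h at 37 °C; nearly all actives have a fitted effect of over 70% in size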
# Mammal cell tox: counter-screen for Giardia aldolase inhibitors: mammalian cell toxicity; shares compounds with Giardia FBPA inh-1; mammalian cell viability counter-screen, qHTS; Potency, µM (series often up to 57.5 µM), without a hit: top-dose viability change, negative = toxicity, hits mostly inhibitors; 4% of 1,500 active;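 note: Chinese hamster ovary cells used as mammalian cytotoxicity surrogate; viability measured as cellular ATP by luminescence; compound exposure lasted 48 h before reading; nearly all actives have a fitted effect of over 60% in size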
# Giardia FBPA inh-2: confirmation of Giardia fructose-bisphosphate aldolase inhibitors | shares compounds with Giardia FBPA inh-1 | purified Giardia aldolase enzyme activity, qHTS | Potency, µM (series often up to 57.5 µM), for the others: top-dose activity change, negative = inhibition, hits mostly inhibitors | 5% of 1,500 active; note: nearly all actives have a fitted effect of over 45% in size
# Rabbit FBPA inh: selectivity test for Giardia aldolase inhibitors: rabbit aldolase. Rabbit muscle FBPA enzyme inhibition, selectivity counter-screen. shares compounds with Giardia FBPA inh-1. 4% of 1,500 active. Potency, µM (titrated, usually from 57.5 µM), inactives show at the top dose activity, negative = inhibition, hits mostly inhibitors; note: nearly all actives have a fitted effect of over 60% in size
# Target sequence (P00883 whole entry, looked up): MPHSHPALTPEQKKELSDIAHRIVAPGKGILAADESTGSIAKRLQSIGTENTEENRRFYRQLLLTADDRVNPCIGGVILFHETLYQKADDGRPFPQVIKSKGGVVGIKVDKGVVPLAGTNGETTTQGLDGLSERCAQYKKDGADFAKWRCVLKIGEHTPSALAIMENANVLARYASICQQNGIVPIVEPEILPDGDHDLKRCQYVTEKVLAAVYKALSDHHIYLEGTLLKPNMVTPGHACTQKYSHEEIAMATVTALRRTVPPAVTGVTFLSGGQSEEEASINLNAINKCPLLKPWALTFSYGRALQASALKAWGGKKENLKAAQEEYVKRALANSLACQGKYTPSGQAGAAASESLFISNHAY
# GAPDH coupling: GAPDH inhibition flagged for Giardia aldolase hits | shares compounds with Giardia FBPA inh-1 | GAPDH coupling enzyme counterscreen, biochemical, qHTS | Potency, µM (series often up to 57.5 µM), inactives show top-dose activity change, negative = inhibition, hits mostly inhibitors | 6% of 1,500 active | AID 2795; note: nearly all actives have a fitted effect of over 55% in size
# * marks the source's active call; other numbers are inactive results; ? = inconclusive; . = no result given; [ ] = another dose, or the depositor's remark. Shown are actives, neighbours in structure and some others; about 1.4% of the full set was active somewhere. Unless noted, calls come from the whole dose curve; as a rule, active = well fitted curve in the direction sought with a large enough effect; inconclusive = small, poorly fitted or top-dose-only effect, or another doubt; inactive = no such curve, though single readings can be large; an effect the other way counts as inactive or inconclusive. Unless noted, % is set by controls: 0 for no effect and ±100 for the full control effect; potency is the fitted concentration of half-maximal effect.
SMILES,AmpC detergent,Tb PYK inh,LmPK inh,AmpC inh no detg,RE007 growth inh,Giardia FBPA inh-1,Giardia growth,Mammal cell tox,Giardia FBPA inh-2,Rabbit FBPA inh,GAPDH coupling
Cc1cccc(CCNC(=O)c2cnc3c(C)cccn3c2=O)c1,4%,-5%,.,.,.,.,.,.,.,.,.
C[C@H](NC(=O)c1cc2c(cn1)[nH]c1ccccc12)C(=O)O,-2%,?,-12%,-32%,-20%,-19%,-1%[38.3 µM],-9%,-12%,-5%,-7%
CCc1ccccc1NC(=O)CSc1n[nH]c(-c2cccnc2)n1,-7%,-2%,3%,-11%,6%,-10%,.,.,.,.,.
NNC(=O)c1cc(O)c(O)c(O)c1,-5%,?,-1%,1%,13%,?,.,.,.,.,.
CN1CCN(c2cc(N3CCN(C(=O)c4ccco4)CC3)c3c4c(onc24)-c2ccccc2C3=O)CC1,-2%,-6%,-8%,99%,-15%,-27%,.,.,.,.,.
Cc1ccc(CN2CCN(Cc3ccco3)CC2)cc1,-15%,-1%,-4%,-15%,1%,16µM*,-6%,2%,-2%,7%,-18%
COc1ccccc1CNC(=O)CCCCn1c(=O)c2ccccc2n(CC(=O)Nc2cccc(Cl)c2)c1=O,18%,1%,.,.,.,.,.,.,.,.,.
O=C(NC1CCCCCCC1)c1ccc2c(c1)OCO2,?,3%,?,-12%,-15%,-13%,.,.,.,.,.
CCOC(=O)N1CCN(C(=S)NC(=O)c2ccc(F)c(F)c2)CC1,3%,-5%,-13%,2%,-9%,16µM*,59%,-15%,2%,6%,10%
Cc1c(N2C(=O)/C(=C/c3ccccc3)SC2=S)c(=O)n(-c2ccccc2)n1C,-10%,0%,-1%,5%,21%,6%,.,.,.,.,.
O=C(O)c1ccc2cccnc2c1O,-6%,-7%,-10%,-5%,0%,20µM*,-26%,7%,?,-22%,-25%
O=C(O)CCCNc1cc(N2CCN(C(=O)c3ccco3)CC2)c2noc3c2c1C(=O)c1ccccc1-3,1%,-4%,-19%,47%,-6%,3.5µM*,?,-18%,?,?,?
CCc1cccc(C)c1NC(=O)CN1C(=O)C2(SCC(=O)N2c2cc(C)cc(C)c2)c2ccccc21 (stereo not drawn),-1%,-3%,.,.,.,.,.,.,.,.,.
O=C(O)c1cc(O)c(O)c(O)c1,.,?,.,.,.,3.5µM*,-29%[38.3 µM],40µM*,14µM*,20µM*,25µM*
O=C(CSc1n[nH]c(-c2cccnc2)n1)Nc1ccccc1[N+](=O)[O-],-4%,0%,-4%,-38%,-18%,25µM*,?,-7%,-6%,2%,5%
CCOc1ccc2c(c1)NC(c1cccs1)=NC(c1ccc(F)cc1)=N2,9%,-8%,.,.,.,.,.,.,.,.,.
O=C(O)c1cccc(-c2ccc(/C=N/Nc3nn[nH]n3)o2)c1,-1%,-4%,-4%,-42%,1%,16µM*,-12%,5%,-1%,-11%,-1%
Cn1cnc([N+](=O)[O-])c1Sc1ncnc2nc[nH]c12,4%,-11%,-6%,-6%,-6%,2%,.,.,.,.,.
CCOc1ccc(/C=C/c2nc(C#N)c(N3CCCCC3)o2)cc1,16%,3%,.,.,.,.,.,.,.,.,.
CCc1ccccc1NC(=O)Cn1cc2c(n1)CCC(C)C2 (stereo not drawn),9%,2%,.,.,.,.,.,.,.,.,.
C=CCNC(=S)N/N=C(\C)c1cccnc1,-3%,1%,1%,-3%[2.29 µM],-8%,16µM*,-9%,1%,5%,-3%,7%
CCOc1ccccc1NC(=O)C(CC)Sc1nc2ccncc2[nH]1 (stereo not drawn),1%,5%,1%,-29%,-14%,14µM*,-14%[10.4 µM],4%,-6%,0%,2%
c1cc2c(cc1NC1CCCCCC1)OCO2,1%,-38%,-10%,-34%,-15%,25µM*,98%,-6%,7.1µM*,?,-30%
Cc1c(N2C(=O)/C(=C3\C(=O)N(CC(=O)O)c4ccccc43)SC2=S)c(=O)n(-c2ccccc2)n1C,-5%,-5%,-10%,-18%,-16%,10µM*,29%,21%,?,-19%,?

# Bioassay records deposited in PubChem BioAssay by National Center for Advancing Translational Sciences (NCATS).
